“And” between values parts separate entries of the source, which are not always exact repeats. Equal values may be shown once. Results filed as inconclusive are left out. Unmarked numbers belong to inactive results. The source made the active and inactive calls. The call rests on the fitted dose curve; in most records, active means well fitted inhibition curve with a large enough effect; inconclusive means small, poorly fitted or top-dose-only effect; inactive means flat fitted curve, though single readings scatter.
Each compound was assayed on CRL-7250 (assay: Cytotoxic Profiling of Annotated Libraries Using Quantitative High-Throughput Screening (AID 1296008; further: nearly all actives have a fitted effect of over 60% in size)). Conditions: Five cell lines viability, CellTiter-Glo ATP luminescence, 48-72 h; max response: hits give low values.
How it was run: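 Cells exposed to compounds for 48 or 72 hr at 37 degrees Celsius. Viability read as ATP-coupled luminescence with CellTiter-Glo after 10 min at room temperature.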
`CNC(=O)c1ccc(Nc2ncc(C(F)(F)F)c(NCc3nccnc3N(C)S(C)(=O)=O)n2)cc1` was tested, and the Potency was 4.17 µM (active).
`CC1(C)CC[C@]2(C(=O)O)CC[C@]3(C)C(=CCC4[C@@]5(C)C[C@H](O)[C@H](O[C@@H]6OC[C@H](O)[C@H](O)[C@H]6O)[C@@](C)(CO)C5CC[C@]43C)[C@@H]2C1` (stereo not given in full) was tested, and the outcome was “inactive”.
In the case of `CC1(C)CC[C@]2(C(=O)O[C@@H]3O[C@H](CO)[C@@H](O)[C@H](O)[C@H]3O)CC[C@]3(C)C(=CCC4[C@@]5(C)C[C@@H](O)[C@H](O)[C@@](C)(CO)C5CC[C@]43C)C2C1` (stereo not given in full), the max response is reported as 1.73%.
For `CC12CCC3c4ccc(O)cc4CCC3C1CCC2OC1OC(C(=O)O)C(O)C(O)C1O` (stereo not given), the outcome was “inactive”.
For `CO[C@@]12CC3[C@@H]([C@@H](O)[C@@H](OC(C)=O)C4[C@](C)(COC(C)=O)CCC[C@]34C)[C@@H](C)C1=CC(=O)O2` (stereo not given in full), the outcome was “inactive”.
`OC[C@H]1O[C@@H](OCCc2ccc(O)cc2)[C@H](O)[C@@H](O)[C@@H]1O` gave a max response of 1.66%.
With `C[C@@H]1CC[C@H]2C(C)(C)[C@H](O)[C@H](O)C[C@]2(C)[C@@]12Cc1c(O)cc3c(c1O2)CNC3=O` the outcome was “inactive”.
For `CC1(CO)CC[C@]2(C(=O)O[C@@H]3O[C@H](CO)[C@@H](O)[C@H](O)[C@H]3O)CC[C@]3(C)C(=CCC4[C@@]5(C)CC[C@H](O[C@@H]6O[C@H](C(=O)O)[C@@H](O)[C@H](O)[C@H]6O)C(C)(C)C5CC[C@]43C)C2C1` (stereo not given in full), the max response was -1.41%.
Work on `C=C(C(=O)O)[C@@H]1CC=C2CCC[C@H](C)[C@@]2(C)C1` yielded a max response of -11.2%.
`c1nc(NC2CCCCCC2)c2cc(CNC[C@H]3CCCO3)sc2n1` was tested, and the outcome was “inactive”.
In the case of `c1ccc(Nc2nc3c(s2)CCCc2[nH]ncc2-3)nc1`, the max response is reported as -6.19%.
For `COc1cc([C@H]2OC[C@]3(OC(C)=O)[C@@H](c4ccc(O[C@@H]5O[C@H](CO)[C@@H](O)[C@H](O)[C@H]5O)c(OC)c4)OC[C@H]23)ccc1O`, the outcome was “inactive”.
With `C=CC(C)(O)CC/C=C(/C)C(=O)OC1C(OC2OCC(OC3OC(CO)C(O)C(O)C3O)C(OC3OCC(O)C(OC4OC(C)C(O)C(O)C4O)C3O)C2O)COC(OC(=O)C23CCC(C)(C)CC2C2=CCC4C5(C)CCC(OC6OC(CO)C(OC7OC(CO)C(O)C(OC8OCC(O)C(O)C8O)C7O)C(O)C6O)C(C)(C)C5CCC4(C)C2(C)CC3O)C1O` (stereo not given) the outcome was “inactive”.
Work on `C=C1[C@@H]2[C@H]3OC(=O)C(=C)[C@@H]3CC[C@@](C)(O)[C@@H]2C[C@@H]1O[C@@H]1O[C@H](CO)[C@@H](O)[C@H](O)[C@H]1O` yielded a max response of -4.93%.
Work on `C/C(=C\CCC(C(=O)O)C1CCC2(C)C3=C(CCC12C)C1(C)CCC(=O)C(C)(C)C1CC3)C(=O)O` (stereo not given) yielded a max response of -10.7%.
Work on `CC[C@H](/C=C/[C@@H](C)[C@H]1CC[C@H]2[C@@H]3CC=C4C[C@@H](O)CC[C@]4(C)[C@H]3CC[C@]12C)C(C)C` yielded a max response of -4.85%.
`Cc1cn2c(N)c(Cl)cc(C(=O)NCC3CCN(CC(C)C)CC3)c2n1` gave a max response of -6.05%.
For `COC1C=C([C@@H]2CC=C3[C@@]4(C)C(CC[C@]32C)[C@@]2(C)C=CC(=O)C(C)(C)C2C[C@H]4OC(C)=O)C(=O)O1` (stereo not given in full), the outcome was “inactive”.
`NCCCC[C@H](NC(=O)[C@@H]1Cc2ccccc2CN1C(=O)CCC(=O)c1ccccc1)C(=O)NCC(c1ccccc1)c1ccccc1` was tested, and the outcome was “inactive”.
Work on `NC(=O)c1ccc(OCC2NC(=O)C3CCCN3C2=O)cc1` (stereo not given) yielded a max response of -2.01%.
Work on `CC(=O)OC[C@]12[C@H](OC(C)=O)C(=O)[C@@H]3[C@@H](OC(C)=O)[C@@]14O[C@@]3(C)COC(=O)c1cccnc1[C@@H](C)[C@H](C)C(=O)O[C@@H]([C@H](OC(C)=O)[C@@H]2OC(C)=O)[C@]4(C)O` yielded a max response of 2.64%.
In the case of `COc1ncc(-c2ccc3c(Nc4cc(Oc5cc(F)cc(F)c5)cc(C(=O)O)c4)c(S(=O)(=O)NC4CC4)cnc3c2)c(OC)n1`, the max response is reported as -7.5% and -5.78%.
Work on `CCOC(=O)[C@H](CCc1ccccc1)CC1(C(=O)N[C@H]2CCc3ccccc3N(CC(=O)O)C2=O)CCCC1` yielded a max response of -3.46%.
`COC(=O)C1=CO[C@@H](O[C@@H]2O[C@H](CO)[C@@H](O)[C@H](O)[C@H]2O)[C@@H]2[C@@H](C(=O)OC)[C@@H](O)C(O)[C@H]12` (stereo not given in full) was tested, and the max response was -2.23%.
For `CC(C)=CCC/C(C)=C/CC/C(C)=C/CC[C@]1(C)CCc2cc(O)cc(C)c2O1`, the max response was 3.81%.
`OCC1OC(Oc2cc(O)c3c(c2)OC(c2ccc(O)cc2)C(O)C3)C(O)C1O` (stereo not given) showed a max response of -1.28%.
In the case of `C[C@@H]1O[C@@H](O[C@H]2[C@H](O[C@H]3[C@H](O[C@H]4CC[C@@]5(C=O)C(CC[C@]6(C)C5CC=C5C7CC(C)(C)C[C@@H](O)[C@]7(C)CC[C@]56C)C4(C)C)O[C@H](C(=O)O)[C@@H](O)[C@@H]3O)OC[C@@H](O)[C@@H]2O)[C@H](O)[C@H](O)[C@H]1O` (stereo not given in full), the outcome is reported as “inactive”.
With `O=C(O[C@H]1[C@@H]2C=CO[C@@H](O[C@@H]3O[C@H](CO)[C@@H](O)[C@H](O)[C@H]3O)[C@@H]2[C@@]2(CO)O[C@@H]12)c1ccc(O)c(O)c1` the outcome was “inactive”.
`COc1cc2c(cc1O)C1(Cc3ccc4c(c3C1=O)OCO4)N(C)CC2` (stereo not given) was tested, and the max response was 3.99%.
With `O=C(COc1ccc(Cl)cc1)NC1CCC(NC(=O)COc2ccc(Cl)cc2)CC1` (stereo not given) the max response was 2.66%.
In the case of `CC1C(=O)CC2C3C(O)CC(C(=O)O)C12CC3(C)C` (stereo not given), the outcome is reported as “inactive”.
For `CC1=CCC2C(C)(CO)CCCC2(CO)C1CO` (stereo not given), the outcome was “inactive”.
`C=C(C(=O)O)C1CCC(C)C2CCC(=O)OC2(C)C1` (stereo not given) showed a max response of 4.24%.
`C=C1[C@H]2CC[C@]3(O)[C@@](CC[C@@H]4[C@](C)(C(=O)O)CCC[C@]43C)(C2)[C@H]1OC(=O)/C(C)=C\C` was tested, and the max response was 2.63%.
Compound `C[C@@H]1CC[C@]2(C(=O)O)CC[C@]3(C)C(=CCC4[C@]5(C)C(CC[C@]43C)C(C)(C)[C@@H](O)[C@H](O)[C@@H]5O)C2[C@]1(C)O` (stereo not given in full) has a max response of -2.7%.
`C=C[C@@]1(C)CC(=O)C2[C@](C)(O1)[C@@H](OC(C)=O)[C@@H](O)[C@H]1C(C)(C)CCC[C@]21C` (stereo not given in full) gave a max response of -2.88%.
With `CC(=O)c1c(C)cc(O[C@@H]2O[C@H](CO)[C@@H](O)[C@H](O)[C@H]2O)cc1O` the outcome was “inactive”.
`CC(=O)O[C@@H]1C[C@]2(C)[C@@]3(CCC4[C@@]5(C)CC[C@H](O[C@@H]6O[C@H](C(=O)O)[C@@H](O)[C@H](O[C@@H]7O[C@H](CO)[C@H](O)[C@H](O)[C@H]7O[C@@H]7O[C@@H](C)[C@H](O)[C@@H](O)[C@H]7O[C@@H]7OC[C@](O)(CO)[C@H]7O)[C@H]6O[C@@H]6O[C@H](CO)[C@H](O)[C@H](O)[C@H]6O)C(C)(C)C5CC[C@]42C)O[C@@H](O)[C@]12C3CC(C)(C)[C@@H](OC(=O)/C=C/c1ccc(O)c(O)c1)[C@@H]2OC(=O)/C=C/c1ccccc1` (stereo not given in full) was tested, and the max response was 3.23%.
In the case of `C=C1CCC2C(C)(COC3OC(COC(=O)CC(=O)O)C(O)C(O)C3O)CCCC2(C)C1CCC1=CCOC1=O` (stereo not given), the outcome is reported as “inactive”.
`COc1ccc(C(=O)O[C@H]2CC(C)=CC[C@@]3(C)[C@@H](OC(C)=O)C[C@@](O)(C(C)C)[C@H]23)cc1` showed a max response of -4.18%.
On the % scale 0 is the no-effect control and ±100 the full control effect; potency means the concentration at half of the fitted maximal effect.
